# According to PubChem BioAssay (EPA / NIEHS):
# The source made the active and inactive calls. Rule for the calls: active = hit-call score of the fitted dose curve at least 0.9, where 1 is the maximum; inactive = score below 0.9.
# Legend:
# Settings in all cases: mRNA level, 48 h; actives raise or lower the signal
# [1] = read-out: Nuclear factor NF-kappa-B p105 subunit (Homo sapiens) (UniProt P19838); experiment: LTEA_HepaRG_NFKB1: Life Technologies and Expression Analysis (LTEA) Assay for Nuclear Factor Kappa B Subunit 1 (NFKB1) using HepaRG (AID 2283521);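 for outcome: TaqMan qRT-PCR transcript normalised to ACTB GAPDH and POLR2A housekeeping genes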
# Outline: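 Differentiated human HepaRG cells in serum-free induction medium with 0.5% DMSO were exposed for 48 h to eight half-log concentrations, top 100 uM, in duplicate. NFKB1 mRNA measured by Fluidigm TaqMan qRT-PCR, normalised to ACTB, GAPDH and POLR2A; bidirectional fit versus DMSO.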
# [2] = read-out: Protein phosphatase 2A (PPP2R4), PTPA (gene 5524); experiment: LTEA_HepaRG_PPP2R4: Life Technologies and Expression Analysis (LTEA) Assay for Protein phosphatase 2A (PPP2R4) using HepaRG (AID 2283522)
# Outline: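 Using HepaRG cultures maintained in 0.5% DMSO, chemicals are tested 48 h at up to 100 uM in duplicate. Induction or suppression of PPP2R4 mRNA, measured by qRT-PCR, is fitted bidirectionally against the vehicle baseline.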
# [3] = read-out: Phosphatase and tensin (PTEN), PTEN (gene 5728); experiment: LTEA_HepaRG_PTEN: Life Technologies and Expression Analysis (LTEA) Assay for Phosphatase and tensin (PTEN) using HepaRG (AID 2283523)
# Outline: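 Expression of PTEN is quantified in the human liver line HepaRG following two days of dosing (top concentration 100 uM, half-log dilutions, 0.5% DMSO). Values derive from bidirectional curve fitting relative to DMSO controls.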
# [4] = read-out: solute carrier (SLC22A1), SLC22A1 (gene 6580); experiment: LTEA_HepaRG_SLC22A1: Life Technologies and Expression Analysis (LTEA) Assay for solute carrier (SLC22A1) using HepaRG (AID 2283524)
# Outline: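 Transcript induction or suppression of SLC22A1 in human HepaRG cultures is scored after 48 h chemical treatment, with DMSO (0.5%) as baseline for bidirectional fitting. Concentrations span eight half-log points topping at 100 uM.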
# [5] = read-out: Pyruvate Dehydrogenase Kinase 4 (PDK4), PDK4 (gene 5166); experiment: LTEA_HepaRG_PDK4: Life Technologies and Expression Analysis (LTEA) Assay for Pyruvate Dehydrogenase Kinase 4 (PDK4) using HepaRG (AID 2283525)
# Outline: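 Eight-point, half-log concentration series (max 100 uM, 0.5% DMSO) applied to differentiated HepaRG cells for 48 h in duplicate. Endpoint: PDK4 mRNA induction or repression by qRT-PCR against DMSO baseline.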
# [6] = read-out: NAD(P)H dehydrogenase [quinone] 1 (NQO1), NQO1 (gene 1728); experiment: LTEA_HepaRG_NQO1: Life Technologies and Expression Analysis (LTEA) Assay for NAD(P)H dehydrogenase [quinone] 1 (NQO1) using HepaRG (AID 2283526)
# Outline: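 In this assay, gene expression is read by qRT-PCR after 48 h exposure of HepaRG cells to eight concentrations (max 100 uM, half-log) in 0.5% DMSO. Each chemical runs in duplicate, and activity is scored relative to vehicle.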
# [7] = read-out: Nuclear factor erythroid 2-related factor 2 (Homo sapiens) (UniProt Q16236); experiment: LTEA_HepaRG_NFE2L2: Life Technologies and Expression Analysis (LTEA) Assay for Nuclear factor erythroid 2-related factor 2 (NFE2L2) Transcription Factor using HepaRG (AID 2283527);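 for outcome: TaqMan qRT-PCR transcript level normalised to ACTB GAPDH and POLR2A housekeeping genes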
# Outline: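 Human liver HepaRG line treated in duplicate for 48 h with an eight-point series topping at 100 uM. Gene expression of NFE2L2 by qRT-PCR, bidirectionally fitted against the vehicle control.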
# [8] = read-out: succinate dehydrogenase complex iron sulfur subunit B (SDHB), SDHB (gene 6390); experiment: LTEA_HepaRG_SDHB: Life Technologies and Expression Analysis (LTEA) Assay for succinate dehydrogenase complex iron sulfur subunit B (SDHB) using HepaRG (AID 2283528)
# Outline: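 HepaRG cells (~100,000/well, plated 48 h) exposed in duplicate for 48 h in serum-free induction medium to 8-point half-log series from 100 uM in 0.5% DMSO; mRNA by qRT-PCR normalised to ACTB, GAPDH, POLR2A; bidirectional fit versus DMSO.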
# [9] = read-out: Signal transducer and activator of transcription 3 (Homo sapiens) (UniProt P40763); experiment: LTEA_HepaRG_STAT3: Life Technologies and Expression Analysis (LTEA) Assay for Signal transducer and activator of transcription (STAT3) using HepaRG (AID 2283529)
# Outline: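 In this transcriptional endpoint, HepaRG cultures receive test chemicals at up to 100 uM for 48 h, tested in duplicate. STAT3 mRNA is normalized to ACTB, GAPDH and POLR2A.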
# [10] = read-out: solute carrier (SLCO1B1), SLCO1B1 (gene 10599); experiment: LTEA_HepaRG_SLCO1B1: Life Technologies and Expression Analysis (LTEA) Assay for solute carrier (SLCO1B1) using HepaRG (AID 2283530)
# Outline: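 Differentiated human HepaRG cells, plated 48 h, switched to serum-free induction medium and exposed in duplicate for 48 h to 8 half-log concentrations (top 100 uM) in 0.5% DMSO. SLCO1B1 mRNA by TaqMan qRT-PCR, normalized to ACTB/GAPDH/POLR2A.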
# [11] = read-out: Transforming Growth Factor (TGFA), TGFA (gene 7039); experiment: LTEA_HepaRG_TGFA: Life Technologies and Expression Analysis (LTEA) Assay for Transforming Growth Factor (TGFA) using HepaRG (AID 2283532)
# Outline: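 Gene expression of TGFA was quantified by qRT-PCR after human HepaRG cells were treated for 48 h with test chemicals (eight concentrations, highest 100 uM, 0.5% DMSO). Activity in either direction was fitted relative to DMSO.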
# [12] = read-out: Transforming Growth Factor (TGFB1), TGFB1 (gene 7040); experiment: LTEA_HepaRG_TGFB1: Life Technologies and Expression Analysis (LTEA) Assay for Transforming Growth Factor (TGFB1) Transporter using HepaRG (AID 2283533)
# Outline: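 Differentiated human HepaRG cells in serum-free induction medium were exposed in duplicate for 48 h to eight concentrations (top 100 uM, half-log steps, 0.5% DMSO). TGFB1 mRNA was quantified by qRT-PCR, normalized to ACTB, GAPDH, POLR2A, and fitted bidirectionally against DMSO.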
# TIMP1, TIMP1 (gene 7076) = experiment: LTEA_HepaRG_TIMP1: Life Technologies and Expression Analysis (LTEA) Assay for TIMP1 using HepaRG (AID 2283534);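 for outcome: TaqMan qRT-PCR signal normalized to ACTB GAPDH and POLR2A housekeeping genes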
# Outline: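 Differentiated human HepaRG cells in serum-free induction medium were exposed 48 h to chemicals (8 half-log concentrations, top 100 uM, 0.5% DMSO). TIMP1 mRNA was quantified by TaqMan qRT-PCR, normalized to ACTB/GAPDH/POLR2A; bidirectional fit versus DMSO.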
# [13] = read-out: Tumor necrosis factor receptor 1 (TNFRSF1A), TNFRSF1A (gene 7132); experiment: LTEA_HepaRG_TNFRSF1A: Life Technologies and Expression Analysis (LTEA) Assay for Tumor necrosis factor receptor 1 (TNFRSF1A) using HepaRG (AID 2283535)
# Outline: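 Differentiated human HepaRG cells were exposed in duplicate for 48 h in serum-free induction medium to eight concentrations (top 100 uM, half-log steps, 0.5% DMSO). TNFRSF1A mRNA was quantified by qRT-PCR, normalized to ACTB, GAPDH and POLR2A, then fitted bidirectionally against DMSO.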
# [14] = read-out: Thyroid Hormone Responsive (THRSP), THRSP (gene 7069); experiment: LTEA_HepaRG_THRSP: Life Technologies and Expression Analysis (LTEA) Assay for Thyroid Hormone Responsive (THRSP) using HepaRG (AID 2283536)
# Outline: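 Cell model: human HepaRG, approx. 100,000 cells/well, 0.5% DMSO vehicle. Exposure lasts 48 h; phenobarbital 1 mM serves as induction positive control. Gene expression is measured by qRT-PCR against three endogenous control genes.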
# [15] = read-out: Cellular tumor antigen p53 (Homo sapiens) (UniProt P04637); experiment: LTEA_HepaRG_TP53: Life Technologies and Expression Analysis (LTEA) Assay for Tumor Protein P53 (TP53) using HepaRG (AID 2283537)
# Outline: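 Differentiated HepaRG cells in serum-free induction medium exposed 48 h in duplicate to 8 half-log concentrations, top 100 uM, 0.5% DMSO. TP53 mRNA by TaqMan qRT-PCR (Fluidigm), normalized to ACTB, GAPDH, POLR2A; fitted bidirectionally versus DMSO.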
# [16] = read-out: UDP glucuronosyltransferase (UGT1A6), UGT1A6 (gene 54578); experiment: LTEA_HepaRG_UGT1A6: Life Technologies and Expression Analysis (LTEA) Assay for UDP glucuronosyltransferase (UGT1A6) using HepaRG (AID 2283539)
# Outline: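 Human HepaRG cells were dosed for 48 h in serum-free induction medium with 0.5% DMSO vehicle, eight-point half-log series from 100 uM, in duplicate. UGT1A6 mRNA was measured by qRT-PCR, normalized to ACTB, GAPDH, POLR2A, and fitted bidirectionally against DMSO.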
# [17] = read-out: sulfotransferase 2A1 (SULT2A1), SULT2A1 (gene 6822); experiment: LTEA_HepaRG_SULT2A1: Life Technologies and Expression Analysis (LTEA) Assay for sulfotransferase 2A1 (SULT2A1) using HepaRG (AID 2283531)
# Outline: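 Differentiated human HepaRG cells in serum-free induction medium were exposed for 48 h to eight half-log concentrations (top 100 uM, 0.5% DMSO). SULT2A1 mRNA was measured by qRT-PCR, normalized to ACTB, GAPDH and POLR2A, and fitted bidirectionally against DMSO.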
# [18] = read-out: UDP glucuronosyltransferase (UGT1A1), UGT1A1 (gene 54658); experiment: LTEA_HepaRG_UGT1A1: Life Technologies and Expression Analysis (LTEA) Assay for UDP glucuronosyltransferase (UGT1A1) using HepaRG (AID 2283538)
# Outline: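 mRNA induction or loss of UGT1A1, by TaqMan qRT-PCR, in duplicate HepaRG wells after 48 h exposure to half-log dilutions topping at 100 uM; DMSO (0.5%) served as baseline.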
# [19] = read-out: X-box binding protein 1 (XBP1), XBP1 (gene 7494); experiment: LTEA_HepaRG_XBP1: Life Technologies and Expression Analysis (LTEA) Assay for X-box binding protein 1 (XBP1) using HepaRG (AID 2283540)
# Outline: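 Differentiated human HepaRG cells in serum-free induction medium were exposed in duplicate for 48 h to eight half-log concentrations up to 100 uM in 0.5% DMSO. XBP1 mRNA was quantified by qRT-PCR, normalised to ACTB, GAPDH and POLR2A, with bidirectional fitting against DMSO.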
# Sequence of Signal transducer and activator of transcription 3 (Homo sapiens) (P40763 whole entry, looked up): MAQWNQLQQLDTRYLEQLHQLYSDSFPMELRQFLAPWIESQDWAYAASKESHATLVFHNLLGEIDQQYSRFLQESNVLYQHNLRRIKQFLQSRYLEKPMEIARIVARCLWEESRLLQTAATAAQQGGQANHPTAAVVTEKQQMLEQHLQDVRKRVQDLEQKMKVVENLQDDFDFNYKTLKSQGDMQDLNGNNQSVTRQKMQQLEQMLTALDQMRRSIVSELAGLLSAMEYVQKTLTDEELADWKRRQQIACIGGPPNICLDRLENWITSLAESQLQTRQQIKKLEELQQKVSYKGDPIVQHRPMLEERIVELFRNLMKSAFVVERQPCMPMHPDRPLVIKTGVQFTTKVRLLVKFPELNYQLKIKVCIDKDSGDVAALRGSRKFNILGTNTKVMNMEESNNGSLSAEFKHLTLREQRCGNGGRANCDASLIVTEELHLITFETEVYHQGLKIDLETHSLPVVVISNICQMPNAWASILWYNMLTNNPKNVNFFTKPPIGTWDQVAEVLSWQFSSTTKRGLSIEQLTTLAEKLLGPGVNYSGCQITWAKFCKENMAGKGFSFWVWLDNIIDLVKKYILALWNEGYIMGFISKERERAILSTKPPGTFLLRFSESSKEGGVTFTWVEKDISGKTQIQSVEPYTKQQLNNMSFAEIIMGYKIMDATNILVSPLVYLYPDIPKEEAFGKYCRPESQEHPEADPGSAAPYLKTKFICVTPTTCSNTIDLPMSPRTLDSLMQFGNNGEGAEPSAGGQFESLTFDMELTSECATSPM
# Sequence of Nuclear factor erythroid 2-related factor 2 (Homo sapiens) (Q16236 whole entry, looked up): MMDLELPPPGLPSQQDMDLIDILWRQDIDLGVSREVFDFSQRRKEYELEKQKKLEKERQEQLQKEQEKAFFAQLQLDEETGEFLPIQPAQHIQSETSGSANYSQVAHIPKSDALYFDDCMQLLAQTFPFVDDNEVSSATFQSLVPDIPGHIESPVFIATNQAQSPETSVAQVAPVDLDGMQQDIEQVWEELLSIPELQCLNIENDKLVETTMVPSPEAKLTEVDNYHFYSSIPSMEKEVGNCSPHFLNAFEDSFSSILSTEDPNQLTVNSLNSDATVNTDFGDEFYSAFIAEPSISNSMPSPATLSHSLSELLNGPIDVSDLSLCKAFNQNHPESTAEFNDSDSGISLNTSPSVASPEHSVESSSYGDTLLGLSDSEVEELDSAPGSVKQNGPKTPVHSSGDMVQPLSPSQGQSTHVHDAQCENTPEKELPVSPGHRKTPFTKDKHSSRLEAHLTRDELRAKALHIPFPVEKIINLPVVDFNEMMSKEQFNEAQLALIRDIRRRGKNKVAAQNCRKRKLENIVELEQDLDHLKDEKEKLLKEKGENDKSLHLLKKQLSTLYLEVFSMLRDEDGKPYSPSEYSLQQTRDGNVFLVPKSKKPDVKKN
# Sequence of Nuclear factor NF-kappa-B p105 subunit (Homo sapiens) (P19838 whole entry, looked up): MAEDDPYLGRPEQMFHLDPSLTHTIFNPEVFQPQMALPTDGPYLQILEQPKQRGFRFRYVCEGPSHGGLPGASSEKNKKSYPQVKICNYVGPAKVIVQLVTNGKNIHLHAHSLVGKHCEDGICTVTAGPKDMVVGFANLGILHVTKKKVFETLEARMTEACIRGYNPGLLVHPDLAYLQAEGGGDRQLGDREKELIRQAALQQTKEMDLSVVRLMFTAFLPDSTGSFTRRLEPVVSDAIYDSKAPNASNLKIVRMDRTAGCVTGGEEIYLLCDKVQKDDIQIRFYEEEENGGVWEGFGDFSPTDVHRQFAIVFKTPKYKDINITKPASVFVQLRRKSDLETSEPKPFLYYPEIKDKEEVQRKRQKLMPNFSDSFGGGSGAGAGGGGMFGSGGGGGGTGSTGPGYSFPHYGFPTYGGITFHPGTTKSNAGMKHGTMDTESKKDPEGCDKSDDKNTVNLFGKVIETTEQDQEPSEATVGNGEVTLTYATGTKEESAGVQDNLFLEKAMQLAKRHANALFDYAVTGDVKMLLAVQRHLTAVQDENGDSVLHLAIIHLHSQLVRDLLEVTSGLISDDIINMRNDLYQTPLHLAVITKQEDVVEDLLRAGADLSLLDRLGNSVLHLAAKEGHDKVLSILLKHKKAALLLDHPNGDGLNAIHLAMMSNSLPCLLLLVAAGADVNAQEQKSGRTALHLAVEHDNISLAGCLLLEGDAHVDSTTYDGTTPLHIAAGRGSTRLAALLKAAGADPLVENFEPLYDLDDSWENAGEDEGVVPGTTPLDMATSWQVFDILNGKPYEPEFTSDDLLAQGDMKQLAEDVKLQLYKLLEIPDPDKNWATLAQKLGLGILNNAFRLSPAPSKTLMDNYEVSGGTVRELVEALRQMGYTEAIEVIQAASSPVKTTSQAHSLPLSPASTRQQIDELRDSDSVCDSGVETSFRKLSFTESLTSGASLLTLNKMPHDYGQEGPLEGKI
# Sequence of Cellular tumor antigen p53 (Homo sapiens) (P04637 whole entry, looked up): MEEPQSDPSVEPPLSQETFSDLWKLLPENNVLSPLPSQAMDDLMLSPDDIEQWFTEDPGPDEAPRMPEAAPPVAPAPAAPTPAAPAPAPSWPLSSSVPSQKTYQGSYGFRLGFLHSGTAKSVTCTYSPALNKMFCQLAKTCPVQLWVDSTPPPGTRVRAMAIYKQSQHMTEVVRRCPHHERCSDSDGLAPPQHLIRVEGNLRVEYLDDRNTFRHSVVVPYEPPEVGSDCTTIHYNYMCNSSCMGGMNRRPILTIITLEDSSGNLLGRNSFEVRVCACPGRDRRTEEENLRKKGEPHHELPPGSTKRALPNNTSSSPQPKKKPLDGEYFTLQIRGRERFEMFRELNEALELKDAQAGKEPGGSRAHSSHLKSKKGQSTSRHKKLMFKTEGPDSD
smiles,measurement,setting,value
C=CCc1ccc(OC)c(OC)c1,outcome,[1],inactive
same,outcome,[2],inactive
same,AC50,[3],0.0454 µM (active)
same,outcome,[4],inactive
same,outcome,[5],inactive
same,outcome,[6],inactive
same,outcome,[7],inactive
same,outcome,[8],inactive
same,outcome,[9],inactive
same,AC50,[10],315 nM (active)
same,AC50,[11],9.92 µM (active)
same,outcome,[12],inactive
same,outcome,"TIMP1, TIMP1 (gene 7076)",inactive
same,outcome,[13],inactive
same,outcome,[14],inactive
same,outcome,[15],inactive
same,outcome,[16],inactive
CO[C@@H]1COCC[C@@H]1N[C@@H]1CC[C@@](C(=O)N2CCc3ncc(C(F)(F)F)cc3C2)(C(C)C)C1,outcome,[1],inactive
same,outcome,[2],inactive
same,outcome,[3],inactive
same,outcome,[4],inactive
same,outcome,[5],inactive
same,outcome,[6],inactive
same,outcome,[7],inactive
same,outcome,[8],inactive
same,outcome,[9],inactive
same,outcome,[10],inactive
same,outcome,[17],inactive
same,outcome,[11],inactive
same,outcome,[12],inactive
same,outcome,"TIMP1, TIMP1 (gene 7076)",inactive
same,outcome,[13],inactive
same,outcome,[14],inactive
same,outcome,[15],inactive
same,outcome,[18],inactive
same,outcome,[16],inactive
same,outcome,[19],inactive
CCCCc1nc2cccnc2n1Cc1ccc(-c2ccccc2-c2nnn[nH]2)cc1,outcome,[1],inactive
same,outcome,[2],inactive
same,outcome,[3],inactive
same,AC50,[4],65.5 µM (active)
same,AC50,[5],28.6 µM (active)
same,outcome,[6],inactive
same,outcome,[7],inactive
same,outcome,[8],inactive
same,outcome,[9],inactive
same,outcome,[10],inactive
same,outcome,[17],inactive
same,outcome,[11],inactive
same,outcome,[12],inactive
same,outcome,"TIMP1, TIMP1 (gene 7076)",inactive
same,outcome,[13],inactive
same,AC50,[14],35.5 µM (active)
same,outcome,[15],inactive
same,outcome,[16],inactive
same,outcome,[19],inactive
CC(C)OC(=O)C(C)(C)Oc1ccc(C(=O)c2ccc(Cl)cc2)cc1,outcome,[1],inactive
same,outcome,[2],inactive
same,outcome,[3],inactive
same,outcome,[4],inactive
same,AC50,[5],16.7 µM (active)
same,outcome,[6],inactive
same,outcome,[7],inactive
same,outcome,[8],inactive
same,outcome,[9],inactive
same,outcome,[10],inactive
same,outcome,[17],inactive
same,outcome,[11],inactive
same,outcome,[12],inactive
same,outcome,"TIMP1, TIMP1 (gene 7076)",inactive
same,outcome,[13],inactive
same,outcome,[14],inactive
same,AC50,[16],0.0504 µM (active)
same,outcome,[19],inactive
CN(C)CCCN1c2ccccc2Sc2ccc(Cl)cc21,AC50,[1],78.4 µM (active)
same,outcome,[2],inactive
same,AC50,[3],78 µM (active)
same,AC50,[4],79.4 µM (active)
same,outcome,[5],inactive
same,AC50,[6],83.9 µM (active)
same,AC50,[7],82.4 µM (active)
same,outcome,[9],inactive
same,outcome,[10],inactive
same,outcome,[11],inactive
same,AC50,[12],12.5 µM (active)
same,outcome,"TIMP1, TIMP1 (gene 7076)",inactive
same,outcome,[13],inactive
same,AC50,[14],15.8 µM (active)
same,outcome,[15],inactive
same,outcome,[16],inactive
same,outcome,[19],inactive
Cc1ccc(-c2cc(C(F)(F)F)nn2-c2ccc(S(N)(=O)=O)cc2)cc1,AC50,[1],70.2 µM (active)
same,outcome,[2],inactive
same,outcome,[3],inactive
same,AC50,[4],55.9 µM (active)
same,outcome,[5],inactive
same,outcome,[6],inactive
same,AC50,[7],62.7 µM (active)
same,outcome,[8],inactive
same,AC50,[9],89.2 µM (active)
same,outcome,[10],inactive
same,AC50,[11],73.1 µM (active)
same,AC50,[12],84.2 µM (active)
same,AC50,"TIMP1, TIMP1 (gene 7076)",88 µM (active)
same,AC50,[13],93.5 µM (active)
same,outcome,[14],inactive
same,AC50,[18],86.3 µM (active)
same,AC50,[16],71.6 µM (active)
